Screening data: PubChem, several laboratories
ALR inh: inhibitors of human ALR sulfhydryl oxidase, primary screen, biochemical, H2O2 detection, HRP-luminol luminescence, single point; FAD-linked sulfhydryl oxidase ALR (Homo sapiens), P55789; purified ALR, DTT oxidation; inhibition, % (concentration not given with the values); 3.8% of 290,000 active; AID 485317, 2010;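 active = mean replicate inhibition above about 79%, with every replicate also reaching it, limit read from the data; inconclusive = only one of the two criteria met; inactive = mean below limit and not every replicate reaching it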
Target sequence (P55789 whole entry, looked up): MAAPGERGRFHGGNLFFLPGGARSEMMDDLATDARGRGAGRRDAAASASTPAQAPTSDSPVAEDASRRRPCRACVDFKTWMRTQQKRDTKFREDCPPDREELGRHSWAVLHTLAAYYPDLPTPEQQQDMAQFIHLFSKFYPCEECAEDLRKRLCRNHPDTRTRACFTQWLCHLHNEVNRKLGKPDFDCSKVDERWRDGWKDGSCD
APOBEC3G inh: APOBEC3G DNA deaminase inhibitors, primary screen, biochemical, fluorescence, single-stranded DNA substrate, uHTS | AID 493012, 2011 | recombinant A3G, ssDNA deamination FAM/TAMRA fluorescence | inhibition, % at 20 µM | 0.28% of 330,000 active | DNA dC->dU-editing enzyme APOBEC-3G (Homo sapiens), Q9HC16;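 active = inhibition of at least 40% at 20 µM, with no more than 30% in the related APOBEC3A deaminase screen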
Yeast superoxide: reduction of superoxide in aged yeast, primary screen, HTS | S. cerevisiae aged cells, superoxide DHE fluorescence; stronger effect = lower value | superoxide response (% of plate mean), % at 10 µM | 0.18% of 330,000 active;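 active = superoxide response under a set limit, about three screen SD below normal, cut at about 65% in these data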;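 also: yeast aged for seven days with compound at 30 °C before DHE staining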
A3A deaminase: APOBEC3A ssDNA deaminase inhibitors, primary screen, selectivity assay for APOBEC3G inhibitor project, biochemical, FAM/TAMRA oligo cleavage fluorescence; DNA dC->dU-editing enzyme APOBEC-3A (Homo sapiens), P31941; recombinant A3A, FAM/TAMRA ssDNA deamination fluorescence; inhibition, % at 20 µM; 0.41% of 330,000 active;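 active = at least 40% inhibition at 20 µM here, with at most 30% in a related deaminase screen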
Target sequence (P31941 whole entry, looked up): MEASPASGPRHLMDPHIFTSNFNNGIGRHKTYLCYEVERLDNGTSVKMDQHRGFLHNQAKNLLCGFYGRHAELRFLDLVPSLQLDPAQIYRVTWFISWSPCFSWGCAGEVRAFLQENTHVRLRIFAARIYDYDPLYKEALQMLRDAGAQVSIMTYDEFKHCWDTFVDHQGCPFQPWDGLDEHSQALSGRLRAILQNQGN
CendR NRP1 mod: modulators of CendR peptide binding to NRP-1, primary screen, biochemical, fluorescence polarization, uHTS. FAM-RPARPAR peptide binding to NRP-1. inhibition, % at 25 µM. 0.85% of 360,000 active;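 active = inhibition or corrected inhibition above about 18%, plus a signal ratio from 0.5 to 1.5, limit read from the data, passing the limit was not always enough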
PfM18AAP inh: PfM18AAP inhibitors, malaria aminopeptidase, primary screen, biochemical, QFRET, recombinant enzyme | AID 1822, 2009 | 1.2% of 290,000 active | H-Glu-NHMec fluorogenic cleavage | inhibition, % at 7.35 µM;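 active = inhibition above the campaign mean inhibition over all tested compounds plus 3 SD, cut at about 28% in these data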
Hits are given with their value; . = inactive; ? = inconclusive; / = no result shown. A selection: hits, their analogues and other compounds. The true share with any hit is near 5.2%.

SMILES	ALR inh	APOBEC3G inh	Yeast superoxide	A3A deaminase	CendR NRP1 mod	PfM18AAP inh
COc1ccc(-c2nc(CSCC(=O)N3CCc4ccccc4C3)c(C)o2)cc1OC	98	.	.	.	.	.
Cc1ccc(/C=N/NC(=S)N2CCOCC2)cc1	.	.	.	.	.	40
CCCCC[C@H]1CN(CCc2ccccc2)C(=O)[C@@H]1CC(=O)NCc1ccc(OC)cc1	.	.	.	.	.	.
CCOC(=O)c1sc2c(c1C)C(c1cccs1)C1=C(CCCC1=O)N2 (stereo not drawn)	.	.	.	.	.	.
CCOC(=O)C(=O)Nc1nc(-c2ccc3c(c2)CCN3C(=O)C2CC2)c(C)s1	99	.	.	.	.	.
COc1ccc(C2=C/C(=C/c3cccnc3)C(=O)O2)cc1OC	.	.	.	.	.	.
NS(=O)(=O)c1cc(C(=O)NNC(=O)c2ccc3c(c2)OCO3)ccc1Cl	.	.	.	.	28.1	/
Cc1nn(C(C)C(=O)O)c(C)c1[N+](=O)[O-] (stereo not drawn)	.	.	.	.	.	.
NC(=Nc1ccc(N)cc1)C(N)=Nc1ccc(N)cc1	99	.	.	.	.	.
Cc1ccc(C(=O)CSc2nn3c(=O)c(C(C)(C)C)nnc3s2)cc1	98	.	.	.	.	.
COC(=O)c1c(NC(=O)CN2CCC3(O)CCCCC3C2c2ccc(OC)cc2OC)sc(C)c1C (stereo not drawn)	/	.	.	.	.	44
CCN(C(=O)c1ccco1)c1nnc(-c2ccc(OC)cc2)s1	.	.	.	.	.	.
CCn1c(-c2ccc3[nH]c(C)c(C)c3c2)n[nH]c1=S	98	.	.	.	.	.
COC(=O)c1ccccc1Oc1nc(Cl)cc(OC)n1	.	.	.	.	.	.
O=C(OCc1cccnc1)C1=Cc2ccccc2OC1	.	.	.	.	.	.
Cc1ccccc1NC(=O)/C(=C\c1cccs1)NC(=O)c1ccccc1	/	.	.	.	.	.
CCOC(=O)Cc1c(C)nc2cc(-c3ccc(Cl)cc3)[nH]n2c1=O	.	.	.	.	.	.
CCN(CC)c1ccc2cc(C#N)c(=O)oc2c1	.	.	.	.	25	.
Cc1cccc(-c2nc(CS(=O)CC(=O)NCCCSC3CCCCC3)c(C)o2)c1 (stereo not drawn)	.	.	.	.	.	.
CCOc1ccccc1OCC(=O)Nc1ccc(S(=O)(=O)Nc2nc(C)cc(C)n2)cc1	95	.	.	.	.	.
Cc1csc(CNc2ncnc3ccc(-c4ccc5c(c4)OCO5)cc23)c1	.	.	.	.	.	/
O=C(Cn1c(=S)[nH]c2ccccc21)c1ccccc1	.	.	.	.	33	.
COc1ccc(CN2C(=O)c3ccccc3C2=O)cc1C(=O)Nc1ccccc1N1CCOCC1	/	.	.	.	32.3	.
O=C(COC(=O)c1ccc(O)cc1)Nc1ccc(Cl)cc1	.	.	.	.	/	.
CCN(CC(=O)Nc1ccc(OC)cc1)C(=O)CSCC(=O)Nc1ccc(C)cc1	.	.	.	.	.	.
SMILES	ALR inh	APOBEC3G inh	Yeast superoxide	A3A deaminase	CendR NRP1 mod	PfM18AAP inh
CN1C(=O)/C(=C/c2cn(CC(=O)NCc3ccco3)c3ccccc23)NC1=S	97	.	.	.	/	.
O=C(CCN1C(=O)/C(=C/c2ccco2)SC1=S)Nc1ccc(O)cc1C(=O)O	.	.	.	.	.	.
Nc1ccc2nc[nH]c2c1	99.0	.	.	.	.	.
Cc1nn(-c2ccc(Cl)c(Cl)c2)c(=O)c2ccccc12	.	.	.	.	38	.
Nc1ncnc2c1C(c1ccccc1)c1c(ccc3ccccc13)O2 (stereo not drawn)	.	.	.	.	.	/
CCN(CC)Cc1cc(NC2=NS(=O)(=O)c3ccccc32)ccc1OC(=O)C(C)C	.	.	.	.	.	.
Cc1cn([C@H]2C[C@H](O)[C@@H](CCC(=O)NCCCn3ccnc3)O2)c(=O)[nH]c1=O	/	.	.	.	31	/
CC(Sc1ccc2c(c1)OCCO2)C(=O)Nc1ccc(N2CCOCC2)cc1 (stereo not drawn)	99	.	.	.	.	.
Cc1cc(=O)[nH]c(N/N=C/c2c[nH]c3ccccc23)n1	92	.	.	.	.	.
O=[N+]([O-])c1ccc(CSC2=NCCN2)cc1	99	.	.	.	.	.
Cc1ccc(C2c3c(oc4ccccc4c3=O)C(=O)N2c2nnc(C(C)C)s2)o1 (stereo not drawn)	96.5	.	.	.	.	.
CC(=O)Nc1cccc(OC(=O)N2CCOCC2)c1	.	.	.	.	.	.
O=C1C(=C(c2ccccc2)c2ccccc2)Nc2ccccc21	.	.	.	.	.	.
S=c1[nH]nc(-c2ccc(Br)cc2)n1Cc1ccco1	88	.	.	.	.	.
O=[N+]([O-])c1ccc(S(=O)(=O)NNC(=S)NCCc2ccccc2)cc1	.	.	.	.	.	.
Cc1cccc(NC(=S)Nc2ccccn2)c1	.	.	.	.	.	.
Cc1ccc(N2C(=O)C3C4CC(=O)C(c5ccccc54)C3C2=O)cc1C (stereo not drawn)	/	.	.	.	.	.
COc1ccccc1OCC(=O)NNC(=O)CSC(=S)N1CCCC1	.	.	.	.	24	/
Cn1c(=O)cc(N)n(-c2ccccc2)c1=O	.	.	.	.	.	.
CCOc1cc(/C=N/n2c(COc3ccccc3)n[nH]c2=S)ccc1O	.	.	.	.	.	.
C=CCn1c(SCC(=O)c2ccc(Cl)cc2)nnc1-c1ccc2c(c1)OCO2	92	.	.	.	.	.
CC1CC(C)CN(S(=O)(=O)c2ccc(NC(=O)C3CC(=O)N(Cc4ccccc4)C3)cc2)C1 (stereo not drawn)	.	.	.	.	.	.
COc1cc2c(cc1OC)C(COc1ccc(F)cc1)N(C(=O)c1ccco1)CC2 (stereo not drawn)	.	.	.	.	.	.
O=C(NCc1ccc2c(c1)OCO2)c1ccc(CS(=O)Cc2ccc(Cl)cc2)o1 (stereo not drawn)	.	.	.	.	.	.
CCOC(=O)CC(=O)Nc1ncnc2c1C(c1ccccc1)c1c(ccc3ccccc13)O2 (stereo not drawn)	.	.	.	.	23.7	/
